“And” between values parts separate entries of the source, which are not always exact repeats. Equal values may be shown once. The panel holds about 83,000 compounds, 20% with a hit somewhere; the sample as a whole holds those more often.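 Growth was measured after 48 h exposure to one concentration of compound in 96-well plates. Values under 10 count as active.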 Unmarked numbers belong to inactive results. The source made the active and inactive calls.
system: MDA-MB-468 breast; assay: NCI-60 one-dose screen, 48 h (100 = growth as untreated, 0 = no growth, -100 = all killed); details: 10 µM unless noted

Compound | growth
COc1cc(Cl)c(C)cc1NC(=O)c1cc2ccccc2cc1O | -8.5% (active)
CCCCCCCCCCN=C(N)N=C(N)N | -12.9% (active)
COc1ccc(N=Nc2ccc(O)c(=O)cc2)cc1 | -31.9% (active)
CC(C)(C)c1cc(C[P+](c2ccccc2)(c2ccccc2)c2ccccc2)cc(C(C)(C)C)c1O | -2.61% (active)
O=C(CSc1nc2ccccc2c(=O)n1CCc1ccccc1)Nc1ccc(S(=O)(=O)Nc2ccc(Cl)nn2)cc1 | 103%
O=C(CCCCCCNC(=O)C(O)(O)C(F)(F)F)Nc1ncc(-c2ccccc2)s1 | -25% (active)
COc1cc2cc3cc4cc(OC)c(OC)cc4c(C)[n+]3cc2cc1OC (tested in a mixture with another compound) | 44%
CN(CCc1ccccn1)c1ccccc1 | 113%
O/N=C(/c1ccccc1)c1ccc2c3c(cccc13)CC2 | 57.5% and 59.8%
COc1cccc(C2C(C#N)=C(N)Oc3cc4c(cc32)OCO4)c1 (stereo not given) | 2.26% (active)
COc1ccc(/C=C2\SC(=O)N(Cc3cc(=O)oc4ccc(OC)cc34)C2=O)cc1 | 46.6%
N#Cc1nnn(-c2ccc(S(N)(=O)=O)cc2)c1NC(=O)CCl | 98.7%
Cc1cc2nc(-c3ccccc3)c(-c3ccccc3)nc2cc1C | 106%
Cn1c2ccc(Cl)cc2c2nn(C(=O)c3ccccc3)c(=O)nc21 | 103%
CCN1CCN(Cc2ccc(NC(=O)Nc3nc4ccc(Oc5ccnc(C(=O)NC)c5)cc4s3)cc2C(F)(F)F)CC1 | -66.3% (active)
Nc1c(Br)cc2c(c1Br)Cc1cc(Cl)ccc1-2 | -5.33% (active)
O=C(Nc1ccc(-c2nc(-c3cccc(O)c3)c(-c3ccnc(Br)c3)[nH]2)cc1)c1ccccc1 | 7.45% (active)
CCN(CC)CCOc1ccc(/C(=C(\Cl)c2ccccc2)c2ccccc2)cc1 | -60% (active) and -6.23% (active)
COc1ccc(S(=O)(=O)Nc2cc(/C=C\c3cc(OC)c(OC)c(OC)c3)cc(OC)c2OC)cc1OC | 25.5%
COc1ccccc1/C=C/C(=O)c1nnn(-c2ccc(C(=O)O)cc2)c1C | 74.5%

Compound | growth
S=c1[nH]c(=S)c2c(-c3ccccc3)c(-c3ccccc3)oc2[nH]1 | 96.7%
O=C(Nc1cccc2c(O)c(N=Nc3ccc(S(=O)(=O)Nc4nccs4)cc3)cc(N=Nc3ccc(S(=O)(=O)Nc4nccs4)cc3)c12)C(Cl)Cl | 7.35% (active)
CNC(=O)c1cc(N2CCc3cc(NC(=O)Nc4ccc(N5CCN(C)CC5)c(C(F)(F)F)c4)ccc32)ccn1 | 77.9%
CSc1ccc2c3c(n(C[C@H](O)CO)c(=O)c2c1)-c1ccccc1C3=O | 39.8%
C1CNC(C2=NCCN2)=N1 | -26.9% (active)
COc1ccc(-n2cc(COc3ccc4c5ccnc(C)c5n(CC(C)C)c4c3)nn2)cc1 | 35.3%
Cn1c(=O)c2c(ncn2CC[N+](C)(C)C)n(C)c1=O | 101%
OC1Cc2ccccc2C1 | 105%
Cc1ccc(/C=C/c2c(C(=O)/C=C/c3ccc(C(F)(F)F)cc3)c(C)nc3ccccc23)cc1 | -57.4% (active)
O=c1c2cc(F)ccc2sc2c(NCCN3CCCCC3)nc3ccccc3c12 | 6.41% (active)
Cn1c2ccccc2c2c(OC(=O)c3ccccc3)c3c(nc21)-c1ccccc1C3 | 100%
CC(C)c1[nH]nc2c(NCc3ccc(-c4ccccn4)cc3)nc(SCCN(C)C)nc12 | -50.1% (active)
O=c1oc2c(cnc3ccccc32)cc1-c1cccs1 | 107%
Cc1c(Cl)cccc1NC(=O)CN1CCOCC1 | 107%
CCCCCc1ccc(S(=O)(=O)Nc2cccc(-c3csc(NC(=O)CNCCN(C)C)n3)c2)cc1 | 82.9%
COc1ccc(-n2c(SCc3cc(OC)c(OC)c(OC)c3)nc3ccc(C)cc3c2=O)cc1 | 46.8%
O=[N+]([O-])c1ccc(NC(=S)N/N=C/c2cc3ccccc3n3nnnc23)cc1 | 61.7%
O=Nc1c(-c2c(O)[nH]c3ncccc23)[nH]c2ccccc12 | 28.4%
c1cnc2ccc3ncccc3c2c1 | 122%
Cc1cc2c(F)c(Oc3ncnc(Nc4ccc(N5C[C@@H](C)N[C@@H](C)C5)cc4)c3C#N)cc(F)c2[nH]1 | -5% (active)

Reference: PubChem BioAssay (NCI)
